The values below come from article PMC5836133, “The intracellular immune receptor Rx1 regulates the DNA-binding activity of a Golden2-like transcription factor”.

The full ranking holds about 16,000 sequences; the median of “e-score” is about -0.044, and the highest 2% start at about 0.38. For the sample, the highest values were picked, then their nearest neighbours and some sequences at random.

The assay concerns the target T1, GST-NbGlk1(82-244) (Nicotiana benthamiana).
T1 chain: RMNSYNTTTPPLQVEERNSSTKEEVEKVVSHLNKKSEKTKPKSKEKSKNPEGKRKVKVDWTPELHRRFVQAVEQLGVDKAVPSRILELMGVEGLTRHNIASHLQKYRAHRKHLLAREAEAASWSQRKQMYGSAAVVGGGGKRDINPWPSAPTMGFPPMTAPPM
Nature of the assay: protein-binding microarray; NbGlk1 is a Golden2-like transcription factor of Nicotiana benthamiana; high values mean tight binding. To be noted: protein: recombinant; tags: GST (pTH6838); dsDNA, one strand shown.
For the sequence AACAGGAA, the binding signal amounted to 0.207 ± 0.0723 E-score. As to AAATTTTA, the binding signal is 0.24 ± 0.021 E-score. With ACATGGAT, the binding signal turned out to be 0.276 ± 0.0921 E-score.

Turning to AATCTTAG, the binding signal came out at 0.393 ± 0.0231 E-score. The result for AGGATTAC reads 0.449 ± 0.00837 E-score; that for AGATCCTC, 0.387 ± 0.0145 E-score. The result for CAAATCGG reads 0.252 ± 0.00458 E-score; that for ATCAGTAA, 0.214 ± 0.0917 E-score; that for CAGATATG, 0.393 ± 0.0499 E-score. Next, CACGAATC: 0.332 ± 0.0173 E-score. Turning to ATCTGTTA, the binding signal amounted to 0.295 ± 0.102 E-score. As to AGAGATCG, the binding signal turned out to be 0.303 ± 0.0386 E-score. Turning to AAAGATAC, the binding signal came out at 0.21 ± 0.0674 E-score. For the sequence AATCTAAG, the binding signal stood at 0.402 ± 0.0258 E-score.

As for AATCTTCT, the binding signal turned out to be 0.41 ± 0.0267 E-score. Next, AATCCCTC: 0.293 ± 0.0225 E-score.

For AATTACGT, the binding signal was 0.26 ± 0.0756 E-score.

Regarding AGGAGGAT, the binding signal is 0.244 ± 0.0559 E-score. AACACGAT: the binding signal is 0.237 ± 0.0225 E-score. ATCTCTAA: the binding signal worked out at 0.216 ± 0.0218 E-score. ATCCTCCA: the binding signal came out at 0.285 ± 0.089 E-score.

As for CAAATCTA, the binding signal was 0.412 ± 0.0148 E-score. For AATGCGAT, the binding signal stood at 0.246 ± 0.145 E-score.

On to ATCGCACA, for which the binding signal was 0.256 ± 0.0485 E-score.

In the case of AATCTGTA, the binding signal came to 0.414 ± 0.00915 E-score.

Turning to AATCGACT, the binding signal amounted to 0.263 ± 0.0439 E-score.

For ATTCCGCG, the binding signal was 0.256 ± 0.00946 E-score.

ATTCTCTA: the binding signal was 0.306 ± 0.094 E-score. With AGATATTG, the binding signal worked out at 0.375 ± 0.0495 E-score. Take ATTGTGCG: the binding signal is 0.2 ± 0.0823 E-score. ACGAATCC: the binding signal came to 0.361 ± 0.00735 E-score.

As for ATTCCACG, the binding signal was found to be 0.222 ± 0.06 E-score. Consider AATCTCGT, for which the binding signal was found to be 0.436 ± 0.0316 E-score.

ATCTTATA: the binding signal stood at 0.342 ± 0.00345 E-score. With AAAGCGAT, the binding signal stood at 0.215 ± 0.0733 E-score.

In the case of AGATTCAT, the binding signal turned out to be 0.24 ± 0.0201 E-score. As to AGCAAAAT, the binding signal was determined as 0.241 ± 0.0294 E-score. As for ATCTCCCC, the binding signal amounted to 0.301 ± 0.0229 E-score. For ACAGATAC, the binding signal was 0.276 ± 0.00718 E-score. Consider AACGGATA, for which the binding signal is 0.215 ± 0.0275 E-score. For the sequence AAGATCCC, the binding signal came to 0.333 ± 0.0797 E-score. AATCCTAG: the binding signal is 0.388 ± 0.0422 E-score. As for AATCTCAT, the binding signal came to 0.4204 ± 0.00133 E-score. Regarding AATCGGTA, the binding signal came out at 0.257 ± 0.0795 E-score. As to AAGATTGC, the binding signal came out at 0.443 ± 0.0277 E-score. Take CAAATCCA: the binding signal came out at 0.3792 ± 0.00132 E-score. AGATACGA: the binding signal came out at 0.332 ± 0.0469 E-score.

Take ATACGAGA: the binding signal is 0.231 ± 0.0125 E-score. Regarding ATACAATC, the binding signal was 0.274 ± 0.01 E-score. The result for AATCCAAA reads 0.4128 ± 0.00044 E-score; that for CAGATTGC, 0.4754 ± 0.00468 E-score; that for ATCATGAT, 0.205 ± 0.00494 E-score. As for AAAATTTC, the binding signal came out at 0.276 ± 0.00552 E-score. As for AAAATTTA, the binding signal was found to be 0.248 ± 0.0263 E-score.

For AAGAATCC, the binding signal was 0.455 ± 0.016 E-score. Take AAATAGAT: the binding signal is 0.264 ± 0.0472 E-score. The result for ATCGCGTG reads 0.304 ± 0.0178 E-score; that for ATATGGAA, 0.219 ± 0.0165 E-score; that for AGATATTC, 0.451 ± 0.0112 E-score. For the sequence ATAAAATA, the binding signal stood at 0.22 ± 0.00301 E-score. Consider ATTCCAAC, for which the binding signal was found to be 0.2142 ± 0.000545 E-score.

As for AAGGATTG, the binding signal was 0.247 ± 0.0253 E-score. ACAAATCC: the binding signal was determined as 0.337 ± 0.0192 E-score.

Turning to AAATCATG, the binding signal came out at 0.332 ± 0.0128 E-score. For AAAATTAC, the binding signal amounted to 0.203 ± 0.0427 E-score.

For the sequence ATCTCACG, the binding signal worked out at 0.2 ± 0.0565 E-score. The result for ATGGCAAT reads 0.237 ± 0.0667 E-score; that for ATCTATGA, 0.247 ± 0.0113 E-score. In the case of AATCCACT, the binding signal was found to be 0.364 ± 0.0439 E-score. As for AATCGCGA, the binding signal turned out to be 0.376 ± 0.0188 E-score. Next, ATCCTCAA: 0.322 ± 0.0217 E-score. Next, AATAGAAT: 0.2556 ± 0.00204 E-score. Next, AAGATAAT: 0.221 ± 0.0513 E-score; AAATCTAC: 0.441 ± 0.0198 E-score. Turning to CAGATTAC, the binding signal amounted to 0.47655 ± 0.000118 E-score. As for ATATCAGA, the binding signal was 0.343 ± 0.0575 E-score.

As to CAATCGAA, the binding signal amounted to 0.202 ± 0.113 E-score. On to AATCAATC, for which the binding signal stood at 0.25188 ± 0.000161 E-score.

As to AATATTAT, the binding signal came out at 0.211 ± 0.0854 E-score. AATATCCG: the binding signal was 0.426 ± 0.013 E-score. On to AAATCAAT, for which the binding signal was found to be 0.31 ± 0.0292 E-score. Next, ATAACGAT: 0.216 ± 0.0183 E-score; AAGATCGT: 0.291 ± 0.0157 E-score; AAGTAATC: 0.337 ± 0.0373 E-score. In the case of AATAGAGA, the binding signal was 0.257 ± 0.00976 E-score. On to ATAAAGAT, for which the binding signal came to 0.279 ± 0.0792 E-score. Next, AATCTTGA: 0.3773 ± 0.0026 E-score; ATTACGCG: 0.332 ± 0.0406 E-score; ATAGGATA: 0.247 ± 0.133 E-score. As for AATTATAA, the binding signal was 0.243 ± 0.0945 E-score. As for AAATCATA, the binding signal is 0.343 ± 0.0134 E-score. For ATCTTCTC, the binding signal was 0.311 ± 0.013 E-score. Next, ATACATAT: 0.204 ± 0.0258 E-score. On to AATAATAT, for which the binding signal is 0.259 ± 0.0722 E-score. In the case of ACCAAATC, the binding signal is 0.406 ± 0.00414 E-score.

ATATTCTC: the binding signal was found to be 0.402 ± 0.0347 E-score. The result for ATCTCCAG reads 0.293 ± 0.0251 E-score. Next, AGGAAATC: 0.4891 ± 0.000893 E-score; ATGTGATA: 0.231 ± 0.0239 E-score; AGGCGGAT: 0.206 ± 0.0564 E-score. Turning to ACAGAATA, the binding signal is 0.257 ± 0.0299 E-score. On to AGGAATCC, for which the binding signal stood at 0.422 ± 0.0123 E-score.

In the case of ATTACCTG, the binding signal was found to be 0.213 ± 0.0963 E-score.

As for ATTTCGTA, the binding signal worked out at 0.399 ± 0.0199 E-score. As for ATCCTACA, the binding signal was found to be 0.298 ± 0.0179 E-score. The result for ACTGCGAT reads 0.208 ± 0.0497 E-score; that for CAAGATAC, 0.263 ± 0.0221 E-score. In the case of AATCACCG, the binding signal is 0.281 ± 0.0154 E-score. The result for CAATCTGC reads 0.305 ± 0.0551 E-score.

On to AGATTTGC, for which the binding signal turned out to be 0.4695 ± 0.00449 E-score. As to CAATCCCA, the binding signal worked out at 0.279 ± 0.00457 E-score.

For AAGATATT, the binding signal was determined as 0.393 ± 0.0518 E-score. ATCGAATA: the binding signal was 0.235 ± 0.0136 E-score. As to ATATGATA, the binding signal came out at 0.219 ± 0.000234 E-score. As to ATACAGAT, the binding signal came to 0.232 ± 0.0349 E-score. As for AGATCGGA, the binding signal worked out at 0.277 ± 0.0345 E-score. ACGTAATC: the binding signal was determined as 0.4759 ± 0.00151 E-score. For the sequence ATTATTTC, the binding signal is 0.219 ± 0.0605 E-score.

On to ATTCGGTA, for which the binding signal is 0.241 ± 0.0544 E-score. Consider ATAATCCG, for which the binding signal was determined as 0.337 ± 0.0347 E-score. Take CAGAGATC: the binding signal came to 0.312 ± 0.0606 E-score. The result for AACAATCC reads 0.244 ± 0.0442 E-score. In the case of ATTACATG, the binding signal came to 0.293 ± 0.0579 E-score. For AGAATCCT, the binding signal worked out at 0.439 ± 0.00609 E-score.

Turning to AGTGATTC, the binding signal is 0.282 ± 0.0766 E-score. Next, AAGATTTA: 0.333 ± 0.0668 E-score. The result for ATATTCTA reads 0.25 ± 0.0067 E-score; that for AATCGTTG, 0.203 ± 0.0845 E-score; that for ATGGAAAT, 0.335 ± 0.0407 E-score.

For the sequence CAAAATCC, the binding signal was 0.42 ± 0.00492 E-score. The result for AAAATCAG reads 0.381 ± 0.0189 E-score; that for AAATCCCA, 0.4 ± 0.00412 E-score; that for AAGGAGAT, 0.261 ± 0.0685 E-score. Take ATTATCCG: the binding signal was determined as 0.279 ± 0.01 E-score. The result for ATTACTCA reads 0.208 ± 0.0879 E-score. The result for ATCTTTTC reads 0.289 ± 0.0307 E-score. Next, ATCCTAAC: 0.254 ± 0.069 E-score. In the case of ACTAAAAT, the binding signal was 0.281 ± 0.0324 E-score. Regarding ATTAGATA, the binding signal worked out at 0.304 ± 0.0251 E-score. Take AATCATGA: the binding signal was 0.254 ± 0.0429 E-score. The result for ATATCGTG reads 0.348 ± 0.0162 E-score. As for AATCCAGG, the binding signal came to 0.415 ± 0.00511 E-score. With ATCTTTTG, the binding signal was 0.24 ± 0.0872 E-score.

Turning to AAAAAAAT, the binding signal was 0.286 ± 0.0488 E-score.
